Measured values from the supplement of paper PMC12645437, “Orthogonal IMiD-Degron Pairs Induce Selective Protein Degradation in Cells” (ACS Chemical Biology, 2025).
The full ranking holds about 8,300 sequences; the median of “log2 fold change of degron read counts, EGFP-low vs EGFP+ sorted cells (limma voom), compound-induced degradation” is about -1.1, and the highest 2% start at about 3.2. For the sample, the highest values were picked, then their nearest neighbours and some sequences at random.

T1: CRBN, Q96SW2
T1 chain: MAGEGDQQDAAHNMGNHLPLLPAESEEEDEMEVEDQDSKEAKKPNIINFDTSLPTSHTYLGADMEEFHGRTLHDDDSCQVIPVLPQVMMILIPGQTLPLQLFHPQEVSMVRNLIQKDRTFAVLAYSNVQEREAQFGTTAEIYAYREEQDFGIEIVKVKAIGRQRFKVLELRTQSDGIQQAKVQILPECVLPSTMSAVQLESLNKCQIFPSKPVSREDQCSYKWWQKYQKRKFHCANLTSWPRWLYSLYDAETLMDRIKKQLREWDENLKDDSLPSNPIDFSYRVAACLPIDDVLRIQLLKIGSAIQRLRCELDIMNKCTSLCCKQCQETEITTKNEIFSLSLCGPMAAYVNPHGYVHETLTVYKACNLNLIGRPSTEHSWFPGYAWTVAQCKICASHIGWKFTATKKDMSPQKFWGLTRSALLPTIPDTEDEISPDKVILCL


Molecular target: T1, CRBN, Q96SW2
Experiment: log2 fold change of degron read counts, EGFP-low vs EGFP+ sorted cells (limma voom), compound-induced degradation; higher = more compound-induced degradation of the degron-EGFP fusion; degrons are variants of IKZF1/3 zinc finger 2; compound dose not given here
Conditions: Jurkat, 18 h
[1] = compound: compound 19 (5-tert-butyl-thalidomide)
[2] = compound: compound 22 (5-morpholino-thalidomide)
[3] = compound: compound 33 (diphenyl IMiD analogue)
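Also: pooled lentiviral library of zinc finger degron-EGFP fusions in mCherry-positive Jurkat cells, FACS-sorted after compound exposure, with degron abundance counted by next-generation sequencing.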

Sequence | log2 fold change of degron read counts [1] | log2 fold change of degron read counts [2] | log2 fold change of degron read counts [3] | log2 fold change of degron read counts (compound: thalidomide)
FQCPICGRGFTQKGNLLRHIKL [46F_47Q_49P_50I_52G_53R_54G_55F_67L_, Q9UKT9] | -0.816 | -0.908 | -0.112 | 1.8
FQCEICGAVFTQKGNLLRHIKL [46F_47Q_49E_50I_52G_53A_54V_55F_67L_, Q9UKT9] | 0.132 | 2.71 | 2.34 | 3.22
FGCDQCGAWFTQKGNLLRHIKL [46F_47G_49D_50Q_52G_53A_54W_55F_67L_, Q9UKT9] | -2.44 | -2.82 | -1.38 | -2.3
FMCEICGHQFTQKGNLLRHIKL [46F_47M_49E_50I_52G_53H_54Q_55F_67L_, Q9UKT9] | -3.75 | -3.29 | -1.95 | -1.87
FCCNQCGRVFTQKGNLLRHIKL [46F_47C_49N_50Q_52G_53R_54V_55F_67L_, Q9UKT9] | -2.29 | -2.57 | -2.1 | -2.12
FLCNQCGRCFTQKGNLLRHIKL [46F_47L_49N_50Q_52G_53R_54C_55F_67L_, Q9UKT9] | -1.41 | -1.61 | -3.08 | -2.11
FVCPQCGAIFTQKGNLLRHIKL [46F_47V_49P_50Q_52G_53A_54I_55F_67L_, Q9UKT9] | -2.01 | -1.63 | -0.464 | -0.946
FLCPICGASFTQKGNLLRHIKL [46F_47L_49P_50I_52G_53A_54S_55F_67L_, Q9UKT9] | 1.51 | 0.569 | 1.64 | 1.57
FECDICGASFTQKGNLLRHIKL [46F_47E_49D_50I_52G_53A_54S_55F_67L_, Q9UKT9] | 0.774 | -2.24 | -0.436 | -0.0103
FKCPICGASFTQKGNLLRHIKL [46F_47K_49P_50I_52G_53A_54S_55F_67L_, Q9UKT9] | 1.49 | -0.57 | -1.45 | 0.422
FWCDICGASFTQKGNLLRHIKL [46F_47W_49D_50I_52G_53A_54S_55F_67L_, Q9UKT9] | 3.28 | 3.69 | 1.52 | -0.347
FCCDICGASFTQKGNLLRHIKL [46F_47C_49D_50I_52G_53A_54S_55F_67L_, Q9UKT9] | 2.32 | 1.84 | 0.871 | 0.402
FNCPICGASFTQKGNLLRHIKL [46F_47N_49P_50I_52G_53A_54S_55F_67L_, Q9UKT9] | 2.84 | 1.58 | 1.33 | 0.876
FDCPICGASFTQKGNLLRHIKL [46F_47D_49P_50I_52G_53A_54S_55F_67L_, Q9UKT9] | 3.04 | 1.06 | 1.22 | 1.9
FWCPICGASFTQKGNLLRHIKL [46F_47W_49P_50I_52G_53A_54S_55F_67L_, Q9UKT9] | 3.29 | 3.64 | 2.28 | 1.35
FQCPICGASFTQKGNLLRHIKL [46F_47Q_49P_50I_52G_53A_54S_55F_67L_, Q9UKT9] | 2.55 | 2.88 | 2.76 | 3.79
FYCPICGASFTQKGNLLRHIKL [46F_47Y_49P_50I_52G_53A_54S_55F_67L_, Q9UKT9] | 3.25 | 3.43 | 2.54 | 1.24
FQCDICGASFTQKGNLLRHIKL [46F_47Q_49D_50I_52G_53A_54S_55F_67L_, Q9UKT9] | 1.07 | 1.92 | 1.15 | 2.99
FACNQCGHQFTQKGNLLRHIKL [46F_47A_49N_50Q_52G_53H_54Q_55F_67L_, Q9UKT9] | -2.48 | -3.06 | -3.27 | -2.92
FRCNVCGAQFTQKGNLLRHIKL [46F_47R_49N_50V_52G_53A_54Q_55F_67L_, Q9UKT9] | -1.54 | -1.19 | -0.656 | -0.561
FNCPICGHYFTQKGNLLRHIKL [46F_47N_49P_50I_52G_53H_54Y_55F_67L_, Q9UKT9] | -1.6 | -1.7 | -1.47 | -1.44
FFCSVCGHKFTQKGNLLRHIKL [46F_47F_49S_50V_52G_53H_54K_55F_67L_, Q9UKT9] | -1.05 | -2.36 | -2.5 | -2.6
FCCSVCGHVFTQKGNLLRHIKL [46F_47C_49S_50V_52G_53H_54V_55F_67L_, Q9UKT9] | -1.81 | -2.39 | -2.47 | -2.11
FGCPICGASFTQKGNLLRHIKL [46F_47G_49P_50I_52G_53A_54S_55F_67L_, Q9UKT9] | 3.27 | 2.28 | 2.49 | 1.31
FFCPICGASFTQKGNLLRHIKL [46F_47F_49P_50I_52G_53A_54S_55F_67L_, Q9UKT9] | 3.26 | 3.18 | 2.18 | 1.74
FTCPICGASFTQKGNLLRHIKL [46F_47T_49P_50I_52G_53A_54S_55F_67L_, Q9UKT9] | 2.17 | 3.02 | 2.88 | 3.23
FFCNICGASFTQKGNLLRHIKL [46F_47F_49N_50I_52G_53A_54S_55F_67L_, Q9UKT9] | 2.16 | 2.55 | 1.2 | -0.157
FHCPICGASFTQKGNLLRHIKL [46F_47H_49P_50I_52G_53A_54S_55F_67L_, Q9UKT9] | 2.77 | 2.54 | 2.08 | 0.926
